Screens: PubChem BioAssay, several laboratories
BJeLR viability: MLPCN primary cell-based screen for lethality selective to Ras in HRASV12 cells; BJeLR (HRASV12) viability, CellTiter-Glo ATP luminescence, 48 h; inhibition, % (concentration not given with the values); hit rate 0.17% among 300,000; AID 1554, 2009; in the data active = inhibition above about 50%
FBA Mtb inh: Mtb FBA enzyme inhibitors, primary screen, biochemical, fluorescence, strain H37Rv; Fructose-bisphosphate aldolase (Mycobacterium tuberculosis (strain ATCC 25618 / H37Rv)), …; inhibition, % at 1 µM; AID 588726, 2011; hit rate 2.3% among 360,000; purified M. tuberculosis FBA, fluorescence read-out; in the data active = inhibition above about 27%;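 note: 0% = vehicle and 100% = reference inhibitor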
RecA intein inh: Mtb RecA intein splicing inhibitors, primary screen, biochemical, fluorescence, HTS. Protein RecA (Mycobacterium tuberculosis (strain ATCC 25618 / H37Rv)), P9WHJ3. cell-free RecA intein splicing. inhibition, % (test concentration not listed). hit rate 0.75% among 290,000; in the data active = inhibition above about 30%;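 note: 0% = vehicle wells and 100% = reference inhibitor control wells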
PrPC surface inh: inhibitors of human cell surface prion protein PrPC, primary screen, cell-based, TR-FRET | Major prion protein (Homo sapiens), P04156 | TR-FRET read-out | inhibition, % at 13.8 µM | hit rate 0.43% among 370,000; in the data active = inhibition above about 24%; note: 0% = median of the test wells and 100% = reference compound wells
GDH-TPI inh: GDH-TPI coupling enzyme inhibitors, primary screen, artefact control for M. tuberculosis FBA inhibitor project, biochemical, absorbance, full deck. GDH-TPI coupled enzyme counterscreen, NADH absorbance. inhibition, % at 4.8 µM. hit rate 1.2% among 360,000. AID 588335, 2011; in the data active = inhibition above about 30%;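 note: 0% = DMSO wells and 100% = wells lacking the enzyme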
PrPC TRFRET cf: confirmation of inhibitors of cell surface human prion protein, confirmation, cell-based, TR-FRET. hit rate 65% among 1,500. cell surface PrPC level. inhibition, % at 13.8 µM. AID 743200, 2013. shares compounds with PrPC surface inh; in the data active = inhibition above about 25%
LD9 tox: cytotoxicity in LD9 cells, cytotoxicity control for cell surface PrPc inhibitor project, cell-based, luminescence, high throughput. luminescence viability. inhibition, % at 13.8 µM. hit rate 29% among 1,500. shares compounds with PrPC surface inh. AID 743201, 2013; in the data active = inhibition above about 9.5%
An asterisk follows results filed as active; x = no result given. Most compounds without a hit are left out; they make up all but 4.2% or so of the library.

SMILES | BJeLR viability | FBA Mtb inh | RecA intein inh | PrPC surface inh | GDH-TPI inh | PrPC TRFRET cf | LD9 tox
C=CCN1[C@@H](C)COc2cccc(N3CCCC3)c2S1(=O)=O | x | x | x | 5.8 | x | x | x
CC1CCN(C(=O)CSc2nnc(CSc3ncccn3)n2C)CC1 | 2.7 | 4.8 | 1.0 | 24.6* | -14.0 | 6.9 | -2.3
CCOC(=O)CSc1nc(-c2ccccc2)nc2ccccc12 | -10.9 | 1.0 | 3.4 | 105.1* | 15.2 | 115.9* | 3.1
Clc1ccc(N/N=C/c2cccnc2)cc1 | 1.1 | 4.3 | 1.0 | 25.0* | 12.4 | 17.5 | 2.2
COC(=O)[C@]1(CC(C)C)NC=C(C(=O)c2ccccc2)[C@@H]1c1cccc(C(F)(F)F)c1 | x | x | x | 3.4 | x | x | x
CCOC(=O)C(C)Sc1nc(-c2ccccc2)nc2ccccc12 (stereo unspecified) | -5.4 | 1.3 | 0.2 | 83.5* | 2.3 | 108.6* | 2.6
O=C(c1cc(Cl)cc(Cl)c1)N1CCC(Oc2cccnc2)CC1 | x | x | x | 6.4 | x | x | x
O=C(CSc1ncnc2ccccc12)NCCc1ccccc1 | -0.5 | -4.8 | 4.2 | 62.1* | -3.1 | 78.9* | -7.7
Cc1ccc(C(C)C)c(OCc2ccc(C(=O)N/N=C/c3ccc(O)cc3O)cc2)c1 | 34.5 | 1.9 | -2.3 | 38.1* | 12.8 | 43.4* | 17.4*
O=C(c1cccc(C(F)(F)F)c1)N1CC[C@H]2[C@H](CCCN2Cc2ccc(F)cc2)C1 | x | x | x | -4.8 | x | x | x
CC(C)NC(=O)c1cccc(C(F)(F)F)c1 | 10.1 | 1.1 | x | 0.7 | -10.7 | x | x
Cc1cccc(N=Cc2ccccc2O)c1C | x | -1.3 | x | -6.6 | 4.8 | x | x
CC(C)CCCCCCCCCCCCC(=O)NCC(=O)NC1C(C)OC(Nc2ncnc3nc[nH]c23)C(O)C1O (stereo unspecified) | x | 2.7 | x | 24.7* | 3.5 | 79.3* | 32.6*
CC(C)(O)[C@H](O)Cc1cc2ccc(=O)oc2cc1O[C@@H]1O[C@H](CO)[C@@H](O)[C@H](O)[C@H]1O | x | 5.9 | x | -3.1 | 12.7 | x | x
O=C(CSc1ncnc2ccccc12)NCc1ccco1 | 3.0 | -0.5 | 9.5 | 76.0* | 3.9 | 76.6* | -1.4
COc1ccc(N(C)S(=O)(=O)c2cccc(C(=O)NC3CCCCC3C)c2)cc1 (stereo unspecified) | -8.3 | 1.6 | 9.7 | 26.0* | 13.4 | 12.5 | -3.8
CCOc1ccc2[nH]c(C)c(CN3CCOCC3)c(=O)c2c1 | -13.9 | 9.3 | 3.2 | 31.6* | 8.7 | 3.5 | -3.0
COC(=O)C1=C(C(=O)OC)[C@@]2([C@@H](Cc3ccc(C)cc3)Nc3ccccc3)C=C[C@@H]1O2 | x | x | x | 66.9* | x | 14.3 | 98.4*
COc1ccccc1-n1c(Cc2cccc3ccccc23)nnc1SCC(=O)O | x | x | x | 5.1 | x | x | x
COc1ccccc1-c1nc(C#N)c(N2CC(C)CC(C)C2)o1 (stereo unspecified) | 2.4 | 22.8 | 1.5 | 1.5 | 3.5 | x | x
Cc1cccc(NC(=S)NCc2ccc3c(c2)cc(C)n3C)c1C | -5.4 | 4.5 | 8.1 | 27.9* | 9.1 | 4.6 | 0.7
Cn1c(N2CCC(C(N)=O)CC2)nc2c1c(=O)n(Cc1cccc(Br)c1)c(=O)n2C | 0.3 | 1.6 | -1.7 | 41.6* | 3.7 | 59.0* | -4.8
Cc1cccc(CC(=O)NCCn2c(C)cc3ccccc32)c1 | 11.8 | -2.0 | 2.4 | 27.2* | 6.7 | 8.3 | -3.9
O=C(CCc1ccccc1)NNC(=O)c1ccccc1C(=O)O | -1.0 | -2.0 | -0.5 | 7.7 | -1.9 | x | x
CCOc1cc(/C=N/Nc2nnc(C)n2N)ccc1O | -4.5 | -11.2 | -6.3 | -0.1 | 8.2 | x | x
SMILES | BJeLR viability | FBA Mtb inh | RecA intein inh | PrPC surface inh | GDH-TPI inh | PrPC TRFRET cf | LD9 tox
CC1CCCC(C)N1C(=O)CSc1nnc(COc2ccccc2)n1-c1ccccc1 (stereo unspecified) | -2.5 | 0.0 | -5.4 | 37.1* | 7.5 | 34.3* | -3.9
CC(C)(C)S(=O)N1C[C@H]2CC(=O)C(CCO)=C2[C@@H]1CCO (stereo partly specified) | x | x | x | 5.7 | x | x | x
Cc1cc(SCC(=O)OC/C(O)=C(\C#N)c2nc3ccccc3[nH]2)c(C)cc1Br | 11.0 | 1.6 | -1.2 | -1.8 | 16.1 | x | x
CCc1ccccc1N(C)S(=O)(=O)c1ccc2[nH]cc(C(=O)N3CCc4ccccc43)c(=O)c2c1 | -0.4 | 5.0 | 5.3 | 100.4* | 6.2 | 3.8 | -4.8
C[C@@H]1CCCN1c1cccc2c1S(=O)(=O)N1CC[C@H](C1)O2 | x | x | x | -2.0 | x | x | x
O=C(c1cncnc1)N1CCC(n2nnc3ncccc32)CC1 | x | x | x | 3.9 | x | x | x
COc1ccccc1N(CC(=O)NC1CC2CCC1C2)S(=O)(=O)c1ccc(C)cc1 (stereo unspecified) | -0.7 | 0.8 | 8.4 | 55.2* | 8.4 | 9.7 | -4.8
Clc1ccc(CSc2nnc(-c3ccncc3)o2)c(Cl)c1 | 8.8 | -2.6 | 2.5 | -0.9 | 9.1 | x | x
CCOC(=O)N1CCN(S(=O)(=O)c2ccc(C(=O)NNc3nc4c(C)cc(C)cc4s3)cc2)CC1 | -3.4 | 0.2 | -5.3 | 25.4* | 2.4 | 24.9* | 3.8
COC(=O)[C@H](CC(C)C)N(Cc1cn(Cc2ccc(C)cc2)nn1)S(=O)(=O)c1ccccc1Br | x | x | x | -5.4 | x | x | x
C=CCN1C(=O)[C@@H](CC(=O)N2CCOCC2)[C@]2(C(=O)OCC)CCCCC/C=C/12 | x | x | x | 6.9 | x | x | x
O=C(CSc1nnc(-c2cccnc2)n1-c1ccccc1)c1ccccc1Cl | x | x | x | -3.5 | x | x | x
CC(C)[C@@H](NC(=O)OC(C)(C)C)c1cc(C(=O)c2c(-c3ccccc3)[nH]c3ccccc23)c(N)s1 | x | x | x | 41.3* | x | 29.6* | -9.6
O=c1[nH]c(Cc2ccccn2)nc2scc(-c3ccccc3Cl)c12 | 4.0 | -1.3 | -17.1 | 25.9* | 6.2 | 10.8 | -3.5
O=C(Nc1nnc(CC(c2ccccc2)c2ccccc2)s1)c1ccco1 | 13.8 | 7.2 | -1.6 | 40.4* | 12.4 | 42.1* | -6.8
Cn1cnc([N+](=O)[O-])c1Sc1nnc(-c2ccccc2)c(-c2ccccc2)n1 | x | x | x | -12.2 | x | x | x
Cc1cc(-c2cccc(Br)c2)c(C#N)c(N)n1 | x | 16.6 | -0.1 | 43.5* | -3.5 | 42.5* | 1.4
